Results taken from ChEMBL document CHEMBL1961873, “Compounds: GSK PKIS; Assays: Nanosyn kinase panel” (2012).

Legend:
[1] = biological target: Tyrosine-protein kinase CSK (Homo sapiens) (UniProt P41240); conditions: at 1 µM;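 further: each value is an averaged inhibition reading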
[2] = biological target: T1, Discoidin domain-containing receptor 2 (Homo sapiens) (UniProt Q16832); conditions: at 0.1 µM
T1 sequence (whole entry): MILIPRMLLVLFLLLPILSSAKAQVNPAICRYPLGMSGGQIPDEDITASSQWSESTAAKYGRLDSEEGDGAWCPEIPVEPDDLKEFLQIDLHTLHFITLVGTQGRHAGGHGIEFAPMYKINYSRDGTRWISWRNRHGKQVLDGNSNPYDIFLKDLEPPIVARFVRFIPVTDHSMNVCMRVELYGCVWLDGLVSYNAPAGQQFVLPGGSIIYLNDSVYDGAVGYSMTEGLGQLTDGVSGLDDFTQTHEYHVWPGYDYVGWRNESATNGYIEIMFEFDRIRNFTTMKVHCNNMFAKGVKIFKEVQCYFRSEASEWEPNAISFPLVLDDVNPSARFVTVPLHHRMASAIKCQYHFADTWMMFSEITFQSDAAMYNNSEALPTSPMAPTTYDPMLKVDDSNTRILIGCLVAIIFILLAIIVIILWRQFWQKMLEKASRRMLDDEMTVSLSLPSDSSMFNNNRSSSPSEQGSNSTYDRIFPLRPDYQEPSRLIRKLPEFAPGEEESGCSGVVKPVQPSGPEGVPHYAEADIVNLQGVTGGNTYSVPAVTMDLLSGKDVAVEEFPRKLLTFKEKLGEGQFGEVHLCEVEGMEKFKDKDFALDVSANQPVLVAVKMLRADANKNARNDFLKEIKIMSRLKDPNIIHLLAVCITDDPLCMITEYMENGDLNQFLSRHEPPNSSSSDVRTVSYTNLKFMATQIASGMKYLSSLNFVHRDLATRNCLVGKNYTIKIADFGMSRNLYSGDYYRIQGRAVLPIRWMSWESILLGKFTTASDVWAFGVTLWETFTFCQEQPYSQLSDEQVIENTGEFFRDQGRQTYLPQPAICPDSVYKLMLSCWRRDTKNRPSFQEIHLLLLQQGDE

[3] = biological target: T1, Discoidin domain-containing receptor 2 (Homo sapiens); conditions: at 1 µM
[4] = biological target: Epidermal growth factor receptor (Homo sapiens) (UniProt P00533); conditions: at 0.1 µM
[5] = biological target: Epidermal growth factor receptor (Homo sapiens) (UniProt P00533); conditions: at 1 µM
[6] = test system: Epidermal growth factor receptor (Homo sapiens), P00533 [L858R]; conditions: at 0.1 µM
Chain of Epidermal growth factor receptor (Homo sapiens), P00533 [L858R] (P00533 whole entry L858R): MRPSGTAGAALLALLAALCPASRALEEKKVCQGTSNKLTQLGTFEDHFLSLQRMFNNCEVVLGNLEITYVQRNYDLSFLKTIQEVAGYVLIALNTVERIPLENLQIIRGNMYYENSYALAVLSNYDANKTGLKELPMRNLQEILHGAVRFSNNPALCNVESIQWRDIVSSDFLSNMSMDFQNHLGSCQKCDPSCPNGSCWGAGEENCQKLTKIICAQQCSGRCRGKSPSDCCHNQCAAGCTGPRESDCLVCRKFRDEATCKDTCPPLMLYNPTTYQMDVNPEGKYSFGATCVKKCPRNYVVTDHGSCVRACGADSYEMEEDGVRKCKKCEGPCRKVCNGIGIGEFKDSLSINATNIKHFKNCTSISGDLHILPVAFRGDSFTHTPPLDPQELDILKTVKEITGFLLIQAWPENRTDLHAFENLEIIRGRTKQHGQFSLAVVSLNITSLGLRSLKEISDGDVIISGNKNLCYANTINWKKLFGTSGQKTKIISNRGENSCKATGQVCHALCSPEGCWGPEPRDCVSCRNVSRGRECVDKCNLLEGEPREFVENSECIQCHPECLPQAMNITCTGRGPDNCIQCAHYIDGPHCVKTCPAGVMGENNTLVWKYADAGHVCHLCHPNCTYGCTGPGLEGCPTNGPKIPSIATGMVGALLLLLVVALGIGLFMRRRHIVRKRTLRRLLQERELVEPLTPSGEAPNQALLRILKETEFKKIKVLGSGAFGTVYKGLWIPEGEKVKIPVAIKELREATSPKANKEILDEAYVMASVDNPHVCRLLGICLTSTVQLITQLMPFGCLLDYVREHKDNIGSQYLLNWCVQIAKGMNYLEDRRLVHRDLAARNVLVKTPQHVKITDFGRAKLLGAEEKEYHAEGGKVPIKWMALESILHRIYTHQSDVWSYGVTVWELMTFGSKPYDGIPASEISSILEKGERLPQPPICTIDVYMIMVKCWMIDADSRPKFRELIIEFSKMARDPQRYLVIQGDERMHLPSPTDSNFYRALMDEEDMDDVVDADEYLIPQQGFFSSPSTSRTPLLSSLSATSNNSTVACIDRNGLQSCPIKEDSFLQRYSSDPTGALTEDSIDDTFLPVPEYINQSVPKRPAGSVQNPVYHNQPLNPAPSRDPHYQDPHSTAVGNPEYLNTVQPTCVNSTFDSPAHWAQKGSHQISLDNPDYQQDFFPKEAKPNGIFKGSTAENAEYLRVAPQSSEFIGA

[7] = test system: Epidermal growth factor receptor (Homo sapiens), P00533 [L858R]; conditions: at 1 µM
[8] = test system: Epidermal growth factor receptor (Homo sapiens), P00533 [L861Q]; conditions: at 0.1 µM
Chain of Epidermal growth factor receptor (Homo sapiens), P00533 [L861Q] (P00533 whole entry L861Q): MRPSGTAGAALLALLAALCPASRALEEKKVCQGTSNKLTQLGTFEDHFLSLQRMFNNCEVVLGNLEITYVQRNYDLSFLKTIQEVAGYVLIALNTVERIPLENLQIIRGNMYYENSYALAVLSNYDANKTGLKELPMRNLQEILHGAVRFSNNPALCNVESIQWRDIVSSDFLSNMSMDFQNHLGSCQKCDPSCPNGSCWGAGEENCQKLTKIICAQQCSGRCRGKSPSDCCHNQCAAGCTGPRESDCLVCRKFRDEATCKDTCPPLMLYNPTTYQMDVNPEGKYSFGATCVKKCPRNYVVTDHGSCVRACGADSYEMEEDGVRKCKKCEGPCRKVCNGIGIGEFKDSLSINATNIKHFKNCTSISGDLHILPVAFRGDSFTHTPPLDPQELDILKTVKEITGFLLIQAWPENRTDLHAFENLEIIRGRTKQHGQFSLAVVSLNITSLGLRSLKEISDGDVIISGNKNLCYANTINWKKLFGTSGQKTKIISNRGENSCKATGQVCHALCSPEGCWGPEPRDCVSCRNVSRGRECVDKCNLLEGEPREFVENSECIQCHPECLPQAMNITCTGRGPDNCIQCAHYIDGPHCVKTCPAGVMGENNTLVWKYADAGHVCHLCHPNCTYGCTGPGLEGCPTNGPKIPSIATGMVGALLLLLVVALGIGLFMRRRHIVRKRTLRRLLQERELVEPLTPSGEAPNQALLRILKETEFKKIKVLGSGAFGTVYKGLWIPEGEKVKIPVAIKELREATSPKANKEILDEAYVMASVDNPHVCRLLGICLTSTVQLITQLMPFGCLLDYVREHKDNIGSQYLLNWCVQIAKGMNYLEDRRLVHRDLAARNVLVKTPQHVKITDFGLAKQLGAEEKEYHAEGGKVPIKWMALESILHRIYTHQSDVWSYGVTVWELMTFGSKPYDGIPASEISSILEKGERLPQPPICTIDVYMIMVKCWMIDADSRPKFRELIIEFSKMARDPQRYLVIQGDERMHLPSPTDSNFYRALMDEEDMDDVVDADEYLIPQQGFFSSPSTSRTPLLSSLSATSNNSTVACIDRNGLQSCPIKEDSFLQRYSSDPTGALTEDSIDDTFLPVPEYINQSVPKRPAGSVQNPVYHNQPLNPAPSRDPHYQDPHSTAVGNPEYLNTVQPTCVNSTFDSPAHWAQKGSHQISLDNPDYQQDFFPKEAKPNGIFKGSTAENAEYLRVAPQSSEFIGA

[9] = test system: Epidermal growth factor receptor (Homo sapiens), P00533 [L861Q]; conditions: at 1 µM
[10] = test system: Epidermal growth factor receptor (Homo sapiens), P00533 [T790M]; conditions: at 0.1 µM
Chain of Epidermal growth factor receptor (Homo sapiens), P00533 [T790M] (P00533 whole entry T790M): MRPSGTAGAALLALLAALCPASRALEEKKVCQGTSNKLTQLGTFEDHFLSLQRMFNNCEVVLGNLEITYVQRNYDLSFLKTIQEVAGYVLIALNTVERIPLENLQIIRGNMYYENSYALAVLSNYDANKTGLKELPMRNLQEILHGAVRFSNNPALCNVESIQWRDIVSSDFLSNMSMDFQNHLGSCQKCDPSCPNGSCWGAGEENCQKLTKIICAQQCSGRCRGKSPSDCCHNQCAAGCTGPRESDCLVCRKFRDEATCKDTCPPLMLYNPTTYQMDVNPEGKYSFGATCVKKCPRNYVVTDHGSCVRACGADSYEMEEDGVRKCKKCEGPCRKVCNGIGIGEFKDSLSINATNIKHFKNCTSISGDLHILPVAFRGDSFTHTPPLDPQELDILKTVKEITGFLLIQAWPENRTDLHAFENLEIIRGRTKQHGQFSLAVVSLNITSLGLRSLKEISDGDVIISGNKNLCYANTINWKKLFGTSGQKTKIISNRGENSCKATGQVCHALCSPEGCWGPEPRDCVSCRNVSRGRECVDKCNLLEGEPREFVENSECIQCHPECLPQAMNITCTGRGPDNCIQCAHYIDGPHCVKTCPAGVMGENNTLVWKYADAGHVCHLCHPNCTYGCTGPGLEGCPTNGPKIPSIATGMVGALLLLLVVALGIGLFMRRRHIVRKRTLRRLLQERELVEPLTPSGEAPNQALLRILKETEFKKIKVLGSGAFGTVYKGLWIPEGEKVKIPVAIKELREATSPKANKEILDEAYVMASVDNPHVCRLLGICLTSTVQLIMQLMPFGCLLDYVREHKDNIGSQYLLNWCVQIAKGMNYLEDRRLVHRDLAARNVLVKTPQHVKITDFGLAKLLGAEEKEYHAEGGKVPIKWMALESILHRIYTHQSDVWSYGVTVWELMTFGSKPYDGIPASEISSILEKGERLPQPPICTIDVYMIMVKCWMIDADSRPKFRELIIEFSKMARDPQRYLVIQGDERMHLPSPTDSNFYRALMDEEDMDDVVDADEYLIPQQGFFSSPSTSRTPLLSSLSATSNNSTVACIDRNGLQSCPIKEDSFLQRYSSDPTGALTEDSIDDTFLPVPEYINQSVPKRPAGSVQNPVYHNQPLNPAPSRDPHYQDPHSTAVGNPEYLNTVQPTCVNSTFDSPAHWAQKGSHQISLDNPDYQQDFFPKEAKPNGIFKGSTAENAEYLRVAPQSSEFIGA

Chain of Tyrosine-protein kinase CSK (Homo sapiens) (P41240 2-450 limits assumed): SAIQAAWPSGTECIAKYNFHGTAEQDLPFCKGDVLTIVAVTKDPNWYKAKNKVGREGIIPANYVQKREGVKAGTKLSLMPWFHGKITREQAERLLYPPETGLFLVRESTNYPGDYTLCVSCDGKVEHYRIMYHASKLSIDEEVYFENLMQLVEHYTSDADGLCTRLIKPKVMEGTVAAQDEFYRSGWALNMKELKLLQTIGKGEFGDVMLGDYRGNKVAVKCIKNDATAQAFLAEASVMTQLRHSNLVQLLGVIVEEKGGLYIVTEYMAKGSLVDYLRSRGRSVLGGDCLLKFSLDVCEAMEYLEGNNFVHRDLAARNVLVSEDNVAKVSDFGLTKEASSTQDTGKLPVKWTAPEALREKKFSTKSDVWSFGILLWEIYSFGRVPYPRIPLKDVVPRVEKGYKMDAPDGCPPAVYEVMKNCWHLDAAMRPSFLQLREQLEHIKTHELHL

| SMILES | inhibition [1] [%] | inhibition [2] [%] | inhibition [3] [%] | inhibition [4] [%] | inhibition [5] [%] | inhibition [6] [%] | inhibition [7] [%] | inhibition [8] [%] | inhibition [9] [%] | inhibition [10] [%] |
| --- | --- | --- | --- | --- | --- | --- | --- | --- | --- | --- |
| CC(C)c1ccc2c(c1)NC(=O)/C2=N/Nc1ccc(S(N)(=O)=O)cc1 | 0.99 | 0.55 | 0.19 | 1.14 | 2.18 | -0.18 | -0.39 | -0.48 | -2.09 | -1.03 |
| Nc1nccc(-c2c(-c3ccc(F)cc3)ncn2CCCN2CCOCC2)n1 | 2.85 | -0.61 | -1.04 | -0.84 | 6.38 | 5.87 | 31.9 | 4.34 | 10.9 | 2.78 |
| COc1ccc(-c2nn3ncccc3c2-c2ccnc(Nc3cccc(C(F)(F)F)c3)n2)cc1 | 7.02 | 2.63 | 22 | 9.51 | 19.1 | 4.1 | 21.7 | 2.85 | 11.8 | 1 |
| O=C1Nc2ccccc2/C1=C/Nc1ccc2[nH]c(=O)[nH]c2c1 | 9.18 | 5.46 | 8.62 | 4.63 | 7.94 | 3.53 | 6.79 | 4.1 | 6.47 | 3.08 |
| Nc1nccc(C#Cc2cncnc2Nc2ccc(OCc3cccc(F)c3)c(Cl)c2)n1 | 3.09 | 1.14 | 4.7 |  |  |  |  |  |  |  |
| CC(C)c1ccc(Nc2nccc(-c3cnn4ncccc34)n2)cc1 | 6.02 | 1.04 | 0.75 | 4.49 | 6.88 | 3.51 | 7.83 | 4.16 | 6.18 | -0.27 |
| COc1cc2ncnc(Nc3ccc4c(cnn4Cc4ccccc4)c3)c2cc1OC | 58.2 | 1.74 | 1.78 | 87.2 | 84.7 | 72.5 | 94.4 | 55.8 | 84.8 | 8.65 |
| COc1cccc(-n2ncc3c(N/N=C/c4ccc(C)cc4)ncnc32)c1 | 8.35 | 0.39 | 2.37 | 3.01 | 4.71 | 2.45 | 11.7 | 1.42 | 6.09 | 0.91 |
| NS(=O)(=O)c1ccc(NC=C2C(=O)Nc3ccc4ncsc4c32)cc1 | 3.77 | 1.65 | 6.94 | 0.01 | 0.9 | 3.08 | 5.45 | 2.21 | 0.54 | 2.24 |
| [O-][S+]1CCN(Cc2ccc(-c3ccc4ncnc(Nc5ccc(OCc6ccccc6)c(Cl)c5)c4c3)o2)CC1 | 1.54 | 0.28 | 1.54 |  |  |  |  |  |  |  |
| C[C@@H](Oc1cc(-n2cnc3ccc(OC[C@@H](O)CO)cc32)sc1C(N)=O)c1ccccc1Cl | -0.52 | 0.32 | 0.79 | -0.06 | 2.04 | -2.48 | 1.14 | -1.31 | -2.45 | -3.45 |
| N#Cc1c(NC(=O)c2ccccc2F)sc2c1CCCC2 | -5.02 | -1.61 | -1.14 | 2.1 | 4 | 1.21 | 3.66 | -0.67 | -1.19 | -2.41 |
| O=C(Nc1ccc(Oc2ccc3[nH]c(NC(=O)c4ccco4)nc3c2)cc1)Nc1cc(C(F)(F)F)ccc1F | 35.3 | 60.3 | 80.2 | -1.7 | -1.45 | 0.69 | 0.69 | 0.16 | -2.44 | 0.07 |
| NS(=O)(=O)c1cccc(-c2cc3ccncc3cc2OCc2ccccc2)c1 | 4.74 | 1.4 | 6.85 | -0.75 | 3.23 | 4.24 | 6.99 | 4.79 | 3.2 | 2.32 |
| Cc1ccc2c(-c3ccnc(Nc4cccc(C(F)(F)F)c4)n3)c(-c3ccccc3)nn2n1 | 11.4 | 6.32 | 47.4 | 28.9 | 70.3 | 82.3 | 94.8 | 48.2 | 88.2 | 10.9 |
| Cc1ccc(Nc2ccnc(Nc3cccc(C(N)=O)c3)n2)cc1O | 35.4 | 5.32 | 30 | -1.74 | 11.7 | 5.83 | 32 | 4.18 | 13 | 3.21 |
| CN1CCN(C(=O)c2ccc(NC(=O)Nc3ccc(N(C)c4ccnc(Nc5ccc(CS(C)(=O)=O)cc5)n4)cc3)cc2)CC1 | 12.6 | 66 | 85 | 4.52 | 7 | -3.46 | 2.15 | 1.12 | 4.44 | -0.46 |
| COC(=O)Nc1nc2cc(Oc3ccc(NC(=O)Nc4cccc(Br)c4)cc3)ccc2[nH]1 | 3.27 | 98.2 | 93.7 | 1.74 | 3.19 | 5.58 | 5.33 | 3.01 | 4.1 | 2.15 |
| CN(C)C(=O)O[C@H]1CN[C@H](C#Cc2cc3ncnc(Nc4ccc(OCc5cccc(F)c5)c(Cl)c4)c3s2)C1 | 2.76 | 1.62 | 1.98 |  |  |  |  |  |  |  |
| CCS(=O)(=O)c1ccc(OC)c(Nc2ncc(-c3cccc(OC)c3)o2)c1 | 10.6 | 3.76 | 20 | 1.96 | 8.46 | 6.95 | 27.6 | 4.06 | 6.2 | 1.83 |
| NS(=O)(=O)c1cccc(Nc2cc(-c3ccc(F)cc3)n[nH]2)c1 | 6.86 | 0.4 | 2.6 | -0.56 | 3.41 | 1.69 | 6.63 | 2.18 | 5.8 | 2.62 |

| SMILES | inhibition [1] [%] | inhibition [2] [%] | inhibition [3] [%] | inhibition [4] [%] | inhibition [5] [%] | inhibition [6] [%] | inhibition [7] [%] | inhibition [8] [%] | inhibition [9] [%] | inhibition [10] [%] |
| --- | --- | --- | --- | --- | --- | --- | --- | --- | --- | --- |
| Oc1cccc(-c2nc(-c3ccccc3)[nH]c2-c2ccncc2)c1 | 16.5 | 2.82 | 10.9 | 2.76 | 4.4 | 6.31 | 19.7 | 4.74 | 8.26 | 1.84 |
| O=C1Nc2ccc(-c3cccnc3)cc2C1=Cc1cc(Br)c(O)c(Br)c1 | -1.69 | 2.03 | 5.97 | -0.06 | 5.08 | 4.88 | 10.5 | 2.92 | 2.2 | 2.3 |
| C[C@@H](Oc1cc(-n2cnc3ccc(OCC4CCN(C)CC4)cc32)sc1C(N)=O)c1ccccc1C(F)(F)F | -1.36 | -1.18 | -4.23 | 2.6 | 9.98 | 8.84 | 42.5 | -0.46 | 8.68 | -1.87 |
| CN(C)c1cc2c(Nc3ccc4c(cnn4Cc4ccccc4)c3)ncnc2cn1 | 27.6 | 1.06 | 3.09 |  |  |  |  |  |  |  |
| Cc1ccc(O)cc1Nc1ccnc2ccc(S(C)(=O)=O)cc12 | 94.2 | 59.8 | 79.7 | 12.7 | 36.6 | 19.7 | 72.1 | 8.5 | 31.9 | 3.11 |
| COc1cc2ncnc(Nc3ccc(C)c(O)c3)c2cc1OC | 16.8 | 2.29 | 9.45 | 64.7 | 80.9 | 92.3 | 99.4 | 77.2 | 96.2 | 8.64 |
| Nc1ccc(C#Cc2cncnc2Nc2ccc(OCc3cccc(F)c3)c(Cl)c2)cc1 | 4.88 | 1.32 | 0.65 | 45.5 | 82.8 | 5.98 | 35.2 | 23.1 | 37.2 | 2.51 |
| NS(=O)(=O)c1ccc(N/N=C2\C(=O)Nc3ccc(Cl)cc32)cc1 | 7.01 | 0.3 | 3.13 | -0.16 | 5.53 | 2.02 | 5.32 | 1.9 | 3.4 | 0.9 |
| O=S(=O)(CCOCc1ccc(-c2ccc3ncnc(Nc4ccc(OCc5cccc(F)c5)c(Cl)c4)c3c2)o1)c1ccccc1 | 1.36 | 1.97 | 3.8 | 71.9 | 84.7 | 25.1 | 77.3 | 33.8 | 68.4 | -0.58 |
| COC(=O)c1ccc2c(c1)C(=Cc1cc(Br)c(O)c(Br)c1)C(=O)N2 | 5.89 | 2.18 | 7.08 | 3.97 | 2.76 | -1.26 | 11.3 | 0.68 | 4.11 | 0.31 |
| c1ccc(Cc2nc3ccc(Nc4ncnc5ccccc45)cc3[nH]2)cc1 | 30.9 | 0.85 | 1.06 | 24.3 | 67.2 | 2.32 | 11.3 | 12 | 22.2 | 2.05 |
| CN(C)C(=O)O[C@@H]1CN[C@@H](C#Cc2cc3ncnc(Nc4ccc(OCc5cccc(F)c5)c(Cl)c4)c3s2)C1 | -1.42 | 1.79 | 3.36 |  |  |  |  |  |  |  |
| CCS(=O)(=O)c1ccc(OC)c(Nc2nccc(N(C)c3ccc4c(C)n[nH]c4c3)n2)c1 | 15.2 | -0.23 | -2.28 | 7.37 | 35.2 | 7.56 | 43.1 | 7.97 | 31.4 | 4.42 |
| NS(=O)(=O)c1ccc(-c2cc3ccncc3cc2OCc2ccccc2)cc1 | 5.2 | 1.3 | 2.48 | -0.53 | 2.78 | 5.04 | 12.6 | 3.81 | 5.67 | 1.46 |
| CCn1c(-c2nonc2N)nc2c(C#CC(C)(C)O)nc(OCCNC)cc21 | 5.91 | 1.73 | 2.04 | 0.82 | 0.07 | 1.22 | 3.32 | 1.91 | 2.32 | 1.88 |
| Cc1cc(O)cc(C)c1/C=C/c1cncc(C(=O)N(C)C)c1 | 7.46 | 4 | 6.51 | 3.09 | 6.63 | 2.7 | 3.1 | 3.53 | 2.99 | 1.24 |
| Cc1nc(-c2ccccc2)n2nc(NCCCN3CCOCC3)ncc12 | 1.69 | 1.13 | 1.28 | 5.65 | 7.11 | 1.69 | 4.22 | 0.9 | 1.99 | -0.64 |
| Cc1ccc2c(c1)/C(=N/Nc1ccc(S(N)(=O)=O)cc1)C(=O)N2 | -6.97 | -0.42 | -0.71 | -0.37 | 0.75 | -1.56 | -1.97 | -0.23 | -4.18 | -0.84 |
| Cc1cc(-c2ccccn2)cc(C)c1/C=C/c1cncc(-c2nn[nH]n2)c1 | 20.2 | 1.22 | 5.62 | 2 | 9.58 | 2.87 | 4.85 | 2.42 | 5.99 | -0.39 |
| CCOc1nccc2c1nc(-c1nonc1N)n2CC | 7.45 | 4.52 | 5.68 | 2.26 | 1.18 | 4.22 | 7.51 | 4.18 | 5.85 | 1.6 |
